Measured values published in publication PMC11062922 (Nature Chemical Biology, 2023).
Where two headings read alike, the source gives them in different places.

Key:
Parameters in all cases: species or system human, MV4-11 + K-562 + COLO205 + SK-N-BE2 + OVCAR-8
ADK = details: read-out: apparent Kd, n = 1
RAB5C = details: read-out: apparent Kd; compound concentrations:100 nM and 1000 nM (sheet 'Samples'); n = 1
PAK6 = details: read-out: apparent Kd; compound concentrations:100 nM and 1000 nM (sheet 'Samples'); n = 1
CDK9 = details: read-out: apparent Kd; compound concentrations:100 nM and 1000 nM (sheet 'Samples'); n = 1
AXL = details: read-out: apparent Kd; compound concentrations: 100 nM and 1000 nM (sheet 'Samples'), CATDS: 1.37984345324301E-2; n = 1
WEE1 = details: read-out: apparent Kd; compound concentrations: 100 nM and 1000 nM (sheet 'Samples'), CATDS: 2.0722471674581099E-2; n = 1
ATR = details: read-out: apparent Kd; compound concentrations:100 nM and 1000 nM (sheet 'Samples'); n = 1
MCM5 = details: read-out: apparent Kd; compound concentrations:100 nM and 1000 nM (sheet 'Samples'); n = 1
RAB14 = details: read-out: apparent Kd; compound concentrations:100 nM and 1000 nM (sheet 'Samples'); n = 1
PRKD1 = details: read-out: apparent Kd, n = 1
CAMK2B = details: read-out: apparent Kd, n = 1
ACLY = details: read-out: apparent Kd, compound concentrations: 100 nM and 1000 nM (sheet 'Samples'), n = 1
TP53RK = details: read-out: apparent Kd, n = 1
NME2;NME2P1 = details: read-out: apparent Kd; compound concentrations: 100 nM and 1000 nM (sheet 'Samples'), CATDS: 6.5363052061215496E-2; n = 1
TTK = details: read-out: apparent Kd, compound concentrations: 100 nM and 1000 nM (sheet 'Samples'), n = 1
PLK1 = details: read-out: apparent Kd, n = 1
[1] = compound concentrations:100 nM and 1000 nM (sheet 'Samples')

SMILES: COc1cc2ncn(-c3cc(OCc4cccs4)c(C(N)=O)s3)c2cc1OC [GSK312948A]
- potency estimated from few doses (ADK; [1]): 863 nM
- potency estimated from few doses (RAB5C): 1450 nM

SMILES: COc1cc2ncn(-c3cc(OCCCc4ccccc4)c(C(N)=O)s3)c2cc1OC [GSK205189A]
- potency estimated from few doses (PAK6): 1960 nM

SMILES: N#Cc1cccc(Nc2nccc(-c3cnn4ncccc34)n2)c1 [GW778894X]
- potency estimated from few doses (CDK9): 3.72 nM

SMILES: CNC(=O)c1ccccc1Nc1nc(Nc2cccc(CS(C)(=O)=O)c2)ncc1C.O=CO [GSK1520489A]
- potency estimated from few doses (AXL): 374 nM
- potency estimated from few doses (WEE1): 127 nM

SMILES: Nc1nc(N)c2nc(-c3ccccc3)[nH]c2n1 [SKF-12778]
- potency estimated from few doses (ATR): 520 nM
- potency estimated from few doses (MCM5): 2160 nM
- potency estimated from few doses (RAB14): 1300 nM

SMILES: CC(C)c1nc(-c2ccc(F)c(NS(=O)(=O)c3c(F)cccc3F)c2)c(-c2ccnc(Nc3ccc(N4CCOCC4)nc3)n2)s1 [GSK1804250A]
- potency estimated from few doses (PRKD1; [1]): 1140 nM

SMILES: COc1ccc(C2=C(c3cn(C)c4ccccc34)C(=O)NC2=O)cc1OC [RO3206363-000]
- potency estimated from few doses (PRKD1; compound concentrations: 100 nM and 1000 nM (sheet 'Samples'), CATDS: 5.5883212244700199E-2): 347 nM

SMILES: Cc1ccc(NC(=O)Nc2ccccc2)cc1-c1ccc(C(=O)Nc2ccncc2)cc1 [GSK1398471A]
- potency estimated from few doses (PRKD1; compound concentrations: 100 nM and 1000 nM (sheet 'Samples'), CATDS: 0.105821439316495): 1680 nM

SMILES: COc1cccc(C2=C(c3cn(C)c4c(C)cccc34)C(=O)NC2=O)c1 [RO3301012-000]
- potency estimated from few doses (CAMK2B; compound concentrations: 100 nM and 1000 nM (sheet 'Samples'), CATDS: 0.15582522082394101): 642 nM

SMILES: O=C1NC(=O)C(c2cccc(Cl)c2)=C1Nc1ccc(O)c(Cl)c1 [SB-409514]
- potency estimated from few doses (ACLY; CATDS: 0.38429140901440101): 1000 nM

SMILES: Nc1c(C(=O)c2ccccc2)cnn1-c1ccc(F)cc1 [RO1151246-000]
- potency estimated from few doses (TP53RK; [1]): 1850 nM

SMILES: Cc1[nH]nc2c1N=C(c1ccccc1Cl)c1cc([N+](=O)[O-])ccc1N2 [RO0274406-000]
- potency estimated from few doses (NME2;NME2P1): 1680 nM

SMILES: COc1cc(N2CCN(C(C)C)CC2)ccc1Nc1nc(Nc2cccc(F)c2C(=O)O)c2cc[nH]c2n1 [GSK1819799A]
- potency estimated from few doses (ACLY; CATDS: 4.2702759645578299E-2): 2000 nM
- potency estimated from few doses (TTK; CATDS: 6.5910432506735395E-2): 662 nM

SMILES: Cl.Oc1ccc2ncnc(Nc3ccc(OCc4ccccc4)cc3)c2c1 [GI262866A]
- potency estimated from few doses (CAMK2B; [1]): 391 nM

SMILES: COc1cc2ncn(-c3cc(OCc4sccc4Cl)c(C(N)=O)s3)c2cc1OC [GSK448459A]
- potency estimated from few doses (PLK1; [1]): 81.2 nM

SMILES: COc1ccc(Nc2nccc(N3CCC(NC(=O)Nc4cccc(OC)c4)C3)n2)cc1 (stereo not drawn) [GSK1379742A]
- potency estimated from few doses (ADK; compound concentrations: 100 nM and 1000 nM (sheet 'Samples'), CATDS: 0.15674492121070999): 1070 nM
- potency estimated from few doses (TP53RK; compound concentrations: 100 nM and 1000 nM (sheet 'Samples'), CATDS: 0.10793216189185099): 2270 nM

SMILES: Fc1cccc(COc2ccc(Nc3ncncc3C#Cc3ccccc3)cc2Cl)c1 [GW651576X]
- potency estimated from few doses (TTK; CATDS: 4.4346947520248398E-2): 2370 nM

SMILES: COc1cc(F)c(F)c(F)c1C(=O)c1cnc(NC2CCN(S(C)(=O)=O)CC2)nc1N [RO4600703-000]
- potency estimated from few doses (CDK9): 349 nM

SMILES: NC(=O)c1sc(-n2cnc3ccc(C(F)(F)F)cc32)cc1OCc1ccccc1Br [GW853606X]
- potency estimated from few doses (PLK1; compound concentrations: 100 nM and 1000 nM (sheet 'Samples'), CATDS: 0.32728933930944998): 1020 nM

SMILES: Cn1cc(C2=C(c3cccc([N+](=O)[O-])c3)C(=O)NC2=O)c2ccccc21 [RO0317474-000]
- potency estimated from few doses (CAMK2B; compound concentrations: 100 nM and 1000 nM (sheet 'Samples'), CATDS: 0.20512519327704001): 717 nM

SMILES: COc1ccc(-c2nn3ncccc3c2-c2ccnc(Nc3ccc4c(c3)OCCO4)n2)cc1 [GW827106X]
- potency estimated from few doses (TTK; CATDS: 4.8165403785390797E-2): 1630 nM
